# Assay results reported in PubChem BioAssay.
# Calls of active or inactive are those of the source.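 Rule for the calls, unless noted: active = signal rise over 3 SD above mean of control wells given weak agonist, in both repeats and first screen; inactive = the rest.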
# Test system: TRPC4 (mouse), co-expressed with 5HT1a in HEK293
# Experiment: calcium flux potentiators in TRPC4/5HT1a cells, confirmation, counter-screen for TRPC4 potentiator project, cell-based, second counter screen, HEK293 TRPC4/5HT1a, Fluo-4 (AID 434979)
# Conditions: Fluo-4 calcium flux, at 10 µM, serotonin added at its EC20 dose; active compounds read high
row,SMILES,outcome
1,COc1cc(C(F)(F)F)nc2c(Br)c(C(C)(C)C)nn12,inactive
2,COc1ccccc1N(C(=O)c1snc(C(N)=O)c1N)C(C(=O)NC1CCCC1)c1ccc2ncccc2c1 (stereo not given),inactive
3,CCc1c(C(=O)N2CCCN(C)CC2)csc1C,inactive
4,O=c1c2ccccc2nc(SCc2ccc([N+](=O)[O-])cc2)n1CCCO,inactive
5,CN1/C(=C\C(=O)C[n+]2ccc3ccccc3c2)C(C)(C)c2ccccc21,inactive
6,CN(C)CCCN(C(=O)c1ccc(S(=O)(=O)N2CCCC2)cc1)c1nc2c(F)cc(F)cc2s1,inactive
7,O=[N+]([O-])c1cccc(N(CC(O)CN2CCCC2)S(=O)(=O)c2ccccc2)c1 (stereo not given),inactive
8,Cc1cc(Nc2cccc(O)c2)c2ccccc2n1,inactive
9,COc1ccc(CN2CCN(Cc3ccc(C(F)(F)F)cc3)CC2)c(OC)c1,inactive
10,O=[N+]([O-])c1ccc(O)c(C2=NNC(c3ccccc3F)C2)c1 (stereo not given),inactive
11,Cn1c(-c2ccccc2)cnc1NCc1ccc(F)cc1,inactive
12,COc1nc(N=C(N)N)nc2ccc(C)cc12,inactive
13,CN(CC(=O)NC1CCCc2ccccc21)C1CCCCC1 (stereo not given),inactive
14,O=C(CSc1nnc(-c2ccc(Cl)cc2Cl)n1C1CCCCC1)N1CCCC1,inactive
15,Cc1ccc(Nc2cc(C)nc3c(C)cccc23)cc1,inactive
16,COc1cc(OC)c(C2N(C)c3ccccc3N2C)cc1OC,inactive
17,O=[N+]([O-])c1cccc(-c2nnc(C3CC3)o2)c1,inactive
18,O=C(NCCN1CCOCC1)c1cc2sccc2n1Cc1ccc(F)cc1,inactive
19,CN(C)CCCNc1c2ccccc2nc2ccccc12,inactive
20,COc1ccccc1Nc1nc(NCC2CCCO2)c2ccccc2n1 (stereo not given),inactive

row,SMILES,outcome
1,CC12CCC(C/C1=N/OC(=O)c1cccc([N+](=O)[O-])c1)C2(C)C (stereo not given),inactive
2,CCN(CC)CCN(C(=O)c1ccccc1OC)c1nc2ccc(F)cc2s1,inactive
3,CCOc1ccccc1N(C(=O)c1snc(C(N)=O)c1N)C(C(=O)NCc1ccccc1)c1ccc(O)cc1 (stereo not given),inactive
4,Cc1cc([N+](=O)[O-])ccc1NCc1ccccc1,inactive
5,Cn1c(-c2ccc(F)cc2)cnc1NCc1ccc(F)cc1F,inactive
6,Nc1cc(N2CCCCC2)c([N+](=O)[O-])cc1Cl,inactive
7,CN(C)C(CNC(=O)c1cccc(C(F)(F)F)c1)c1ccco1 (stereo not given),inactive
8,COc1ccc(CN2CCN(C(=O)c3ccc(F)cc3)CC2)c(OC)c1,inactive
9,COCCn1c(SCc2ccccc2F)nc2ccccc2c1=O,inactive
10,COc1ccccc1C(=O)Nc1ccc2c(c1)CCCN2C(=O)c1cccs1,inactive
11,CCCCn1c(NCc2ccc(N(C)C)cc2)nc2ccccc21,inactive
12,COc1ccc([N+](=O)[O-])cc1NCc1ccco1,inactive
13,Cc1cc(C)c2nc(C)cc(N/N=C/c3ccc(O)cc3)c2c1,inactive
14,Cc1nn(C(=O)CNS(=O)(=O)c2ccccc2)c(C)c1Sc1ccc(Cl)cc1,inactive
15,Cc1n[nH]c(C)c1CCCCOc1ccccc1F,inactive
16,COC(=O)C1=C(C)N(Cc2ccccc2)C(=S)N[C@H]1c1ccccc1,inactive
17,CC1(c2ccccc2)CC(C)(C)N(C(=O)C2CCCO2)c2ccccc21 (stereo not given),inactive
18,CC(OC(=O)CNC(=O)c1ccccc1F)C(=O)Nc1nc(-c2ccccc2)cs1 (stereo not given),inactive
19,CC(OCC(O)CN(C)CCOc1ccccc1)c1ccc(Cl)cc1 (stereo not given),inactive
20,Cc1cc(-c2sccc2C)nc(-n2cccc2)n1,inactive

# Test system: not listed separately
# Experiment: calcium flux activation in mu-opioid HEK293 cells, confirmation, counter-screen for TRPC4 activator project, cell-based, HEK293 mu-opioid receptor line (AID 449723;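 active = hit in primary screen, with calcium signal over 5 SD above buffer well mean in both duplicates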;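 note: counter screen cells carry the mu-opioid receptor alone and lack TRPC4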)
# Conditions: Fluo-4 calcium fluorescence, at 10 µM; active compounds read high
SMILES,outcome,activation
COc1cc(C(F)(F)F)nc2c(Br)c(C(C)(C)C)nn12,inactive,
COc1ccccc1N(C(=O)c1snc(C(N)=O)c1N)C(C(=O)NC1CCCC1)c1ccc2ncccc2c1 (stereo not given),inactive,
CCc1c(C(=O)N2CCCN(C)CC2)csc1C,inactive,
O=c1c2ccccc2nc(SCc2ccc([N+](=O)[O-])cc2)n1CCCO,inactive,
CN1/C(=C\C(=O)C[n+]2ccc3ccccc3c2)C(C)(C)c2ccccc21,inactive,
CN(C)CCCN(C(=O)c1ccc(S(=O)(=O)N2CCCC2)cc1)c1nc2c(F)cc(F)cc2s1,inactive,
O=[N+]([O-])c1cccc(N(CC(O)CN2CCCC2)S(=O)(=O)c2ccccc2)c1 (stereo not given),inactive,
Cc1cc(Nc2cccc(O)c2)c2ccccc2n1,inactive,
COc1ccc(CN2CCN(Cc3ccc(C(F)(F)F)cc3)CC2)c(OC)c1,inactive,
O=[N+]([O-])c1ccc(O)c(C2=NNC(c3ccccc3F)C2)c1 (stereo not given),,20.8% (active)
Cn1c(-c2ccccc2)cnc1NCc1ccc(F)cc1,inactive,
COc1nc(N=C(N)N)nc2ccc(C)cc12,inactive,
CN(CC(=O)NC1CCCc2ccccc21)C1CCCCC1 (stereo not given),inactive,
O=C(CSc1nnc(-c2ccc(Cl)cc2Cl)n1C1CCCCC1)N1CCCC1,inactive,
Cc1ccc(Nc2cc(C)nc3c(C)cccc23)cc1,inactive,
COc1cc(OC)c(C2N(C)c3ccccc3N2C)cc1OC,inactive,
O=[N+]([O-])c1cccc(-c2nnc(C3CC3)o2)c1,inactive,
O=C(NCCN1CCOCC1)c1cc2sccc2n1Cc1ccc(F)cc1,inactive,
CN(C)CCCNc1c2ccccc2nc2ccccc12,inactive,
COc1ccccc1Nc1nc(NCC2CCCO2)c2ccccc2n1 (stereo not given),inactive,

SMILES,outcome,activation
CC12CCC(C/C1=N/OC(=O)c1cccc([N+](=O)[O-])c1)C2(C)C (stereo not given),inactive,
CCN(CC)CCN(C(=O)c1ccccc1OC)c1nc2ccc(F)cc2s1,inactive,
CCOc1ccccc1N(C(=O)c1snc(C(N)=O)c1N)C(C(=O)NCc1ccccc1)c1ccc(O)cc1 (stereo not given),inactive,
Cc1cc([N+](=O)[O-])ccc1NCc1ccccc1,inactive,
Cn1c(-c2ccc(F)cc2)cnc1NCc1ccc(F)cc1F,inactive,
Nc1cc(N2CCCCC2)c([N+](=O)[O-])cc1Cl,inactive,
CN(C)C(CNC(=O)c1cccc(C(F)(F)F)c1)c1ccco1 (stereo not given),inactive,
COc1ccc(CN2CCN(C(=O)c3ccc(F)cc3)CC2)c(OC)c1,inactive,
COCCn1c(SCc2ccccc2F)nc2ccccc2c1=O,inactive,
COc1ccccc1C(=O)Nc1ccc2c(c1)CCCN2C(=O)c1cccs1,inactive,
CCCCn1c(NCc2ccc(N(C)C)cc2)nc2ccccc21,inactive,
COc1ccc([N+](=O)[O-])cc1NCc1ccco1,inactive,
Cc1cc(C)c2nc(C)cc(N/N=C/c3ccc(O)cc3)c2c1,inactive,
Cc1nn(C(=O)CNS(=O)(=O)c2ccccc2)c(C)c1Sc1ccc(Cl)cc1,inactive,
Cc1n[nH]c(C)c1CCCCOc1ccccc1F,inactive,
COC(=O)C1=C(C)N(Cc2ccccc2)C(=S)N[C@H]1c1ccccc1,inactive,
CC1(c2ccccc2)CC(C)(C)N(C(=O)C2CCCO2)c2ccccc21 (stereo not given),inactive,
CC(OC(=O)CNC(=O)c1ccccc1F)C(=O)Nc1nc(-c2ccccc2)cs1 (stereo not given),inactive,
CC(OCC(O)CN(C)CCOc1ccccc1)c1ccc(Cl)cc1 (stereo not given),inactive,
Cc1cc(-c2sccc2C)nc(-n2cccc2)n1,inactive,
